# Screen size: about 1,400 compounds; about 1,100 (79%) were called active.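 Rule for the calls: active = fitted half-maximal concentration of a falling signal no higher than twice the top valid dose in every test run; inconclusive = runs disagree, or flat partial inhibition, or poor fit; inactive = every run inactive: flat, wrong direction, or potency beyond limit.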 The set was probably picked from earlier hits. Only a sample is shown. Results with a measured potency or affinity are listed apart.
# Assay: HIV-1 AD8 envelope cell-cell fusion blockers – cherry-pick, dose response (AID 652062)
# Conditions: HeLa-AD8 Env / CEM-CCR5 cell fusion, luciferase; at 35 µM (top of the series) unless noted
row,Compound,"activity change, negative = inhibition"
1,C[C@H]1CN([C@@H](C)CO)S(=O)(=O)c2ccc(-c3cccc(F)c3)cc2O[C@H]1CN(C)S(=O)(=O)c1ccccc1,-18.9%
2,CCOC(=O)C(C)Oc1cccc2c(=O)n(CC(=O)NCCc3ccc(OC)c(OC)c3)ccc12 (stereo not given),3.5%
3,CC(C)(C)c1ccc(-n2ncc3c2CCCC3NC(=O)CN2CCCC2=O)cc1 (stereo not given),-53.4%
4,c1ccc(CSc2nnc([C@@H]3CCCN3)o2)cc1,25%
5,Cc1ccccc1S(=O)(=O)NC(=O)C1(C)CCN1C(=O)CCc1ccc(Cl)cc1Cl (stereo not given),-6.19%
6,C[C@H](CO)N1C[C@H](C)[C@H](CN(C)Cc2ccccc2)Oc2c(NC(=O)Nc3ccc4c(c3)OCO4)cccc2C1=O,19.6% [at 16 µM]
7,CNC[C@H]1Oc2c(NC(=O)Nc3ccc(C(F)(F)F)cc3)cccc2C(=O)N([C@@H](C)CO)C[C@H]1C,50.6%
8,CC(C)CC#Cc1ccc2c(c1)O[C@@H](CN(C)C(=O)C1CCCCC1)[C@H](C)CN([C@@H](C)CO)S2(=O)=O,-88.1%
9,CCOc1ccc2c(c1)-c1c(ssc1=S)C(C)(C)N2C(=O)c1ccco1,-10.3%
10,COc1cc(OC)cc(C(=O)N[C@H](C(=O)NCCc2c[nH]c3ccccc23)C(C)C)c1,-23.6%
11,C[C@H]1CN([C@@H](C)CO)C(=O)c2cc(NS(C)(=O)=O)ccc2O[C@@H]1CN(C)Cc1ccc(Cl)c(Cl)c1,37.5%
12,C[C@@H]1CN([C@@H](C)CO)C(=O)c2cccc(NS(=O)(=O)c3ccc(F)cc3)c2O[C@@H]1CN(C)Cc1ccc(-c2ccccc2)cc1,44.3% [at 16 µM]
13,C[C@H]1CN([C@@H](C)CO)C(=O)Cc2cc(N(C)C)ccc2O[C@H]1CN(C)Cc1ccc(Cl)c(Cl)c1,15.3%
14,Cn1cc(S(=O)(=O)N2CCOCC2)cc1C(=O)Nc1cccc(Cl)c1,-9.96%
15,COc1ccc(-c2nn(C)c(=O)c3ccccc23)cc1NC(=O)Cn1nc(C)c2ccccc2c1=O,6.7%
16,Cc1cc(C(C)(C)C)oc1C(=O)N(CC(=O)NC1CCCC1)Cc1ccc(Cl)cc1,-9.64%
17,Cc1ccccc1-n1c(=O)c2ccccc2n2cnnc12,40.3%
18,CCOC(=O)C1CCN(C(=O)c2ccc3c(c2)C(=O)N(c2ccccc2C)C3=O)CC1,68.2%
19,CCN(CC)CCN(C(=O)c1cc(Cl)sc1Cl)c1nc2cc3c(cc2s1)OCO3,54.2%
20,O=C(NCC[C@@H]1CC[C@@H](NS(=O)(=O)c2ccccc2F)[C@@H](CO)O1)c1ccc(F)cc1,36%
21,Cc1nc2sc(C(c3ccco3)N3CCC(Cc4ccccc4)CC3)c(O)n2n1 (stereo not given),111%
22,O=C(CNC(=O)c1cccc(-n2cccc2)c1)Nc1ccccc1Br,4.51%
23,O=C(CCNC(=O)c1ccc(Br)cc1)NNC(=O)COc1ccccc1F,9.15%
24,Nc1nonc1C(=O)NCCNCc1c(OCc2ccccc2F)ccc2ccccc12,10.1%
25,O=C(Nc1cc(Cl)cc(Cl)c1)C(c1ccccc1)N1CCCCC1 (stereo not given),-7.46%

row,Compound,"activity change, negative = inhibition"
1,C[C@H]1CN([C@@H](C)CO)C(=O)c2ccccc2-c2ccccc2CO[C@H]1CN(C)S(=O)(=O)c1ccccc1C#N,30.6%
2,CCN1CCN(S(=O)(=O)c2ccc(Cl)c(C(=O)Nc3ccccc3N3CCCC3)c2)CC1,48.8%
3,CO[C@@H]1CN(C)C(=O)c2cc(NC(=O)Nc3ccc(Cl)cc3)ccc2OC[C@H](C)N(C)C[C@H]1C,-19.7%
4,C[C@H](CO)N1C[C@H](C)[C@H](CN(C)S(=O)(=O)c2ccc(C#N)cc2)Oc2ncc(/C=C/c3ccccc3)cc2C1=O,16.9% [at 16 µM]
5,C[C@@H]1CN([C@H](C)CO)C(=O)c2cc(C#Cc3ccncc3)cnc2O[C@@H]1CN(C)S(=O)(=O)c1ccccc1F,-27%
6,S=c1nc[nH]c2c1[nH]c1ccc(Cl)cc12,149%
7,N#Cc1ccc(CSc2nnc(COc3ccccc3)n2-c2ccccc2)cc1,7.17%
8,C[C@H]1CN([C@@H](C)CO)C(=O)c2cc(NS(=O)(=O)c3ccc(F)cc3)ccc2O[C@H]1CN(C)S(=O)(=O)c1ccc(F)cc1,7.89%
9,CCCNC(=O)C[C@H]1C[C@H]2c3cc(NC(=O)CN(C)C)ccc3O[C@H]2[C@H](CO)O1,-19.9% [at 16 µM]
10,CCCNC(=O)C[C@@H]1C[C@@H]2c3cc(NC(=O)CN(C)C)ccc3O[C@@H]2[C@H](CO)O1,48.2%
11,CCCNC(=O)C[C@@H]1C[C@@H]2c3cc(NC(=O)Cc4ccncc4)ccc3O[C@@H]2[C@H](CO)O1,-27.5%
12,CCCNC(=O)C[C@H]1C[C@H]2c3cc(NC(=O)Cc4ccncc4)ccc3O[C@H]2[C@H](CO)O1,-15.2%
13,C[C@H](CO)N1C[C@H](C)[C@@H](CN(C)CC2CC2)Oc2ccc(NS(C)(=O)=O)cc2CC1=O,4.33%
14,C[C@@H]1CN([C@@H](C)CO)C(=O)Cc2cc(NC(=O)c3ccncc3)ccc2O[C@H]1CN(C)Cc1ccc(Cl)c(Cl)c1,-39.7%
15,C[C@H]1CN([C@@H](C)CO)C(=O)Cc2cc(N(C)C)ccc2O[C@H]1CN(C)CC1CC1,11.8%
16,Nc1ccc(S(=O)(=O)c2ccc(N3CCOCC3)c(N)c2)cc1,-17.7%
17,Cc1ccc(S(=O)(=O)N(C)C[C@H]2Oc3cc(-c4cccc(F)c4)ccc3S(=O)(=O)N([C@H](C)CO)C[C@H]2C)cc1,-33.7%
18,COc1ccccc1-c1ccc2c(c1)O[C@H](CN(C)S(=O)(=O)c1ccccc1)[C@H](C)CN([C@H](C)CO)S2(=O)=O,18.5%
19,COc1ccc2c3c(n(C)c2c1)[C@@H](CO)N(C(=O)C1CCOCC1)CC31CCN(Cc2cccc(F)c2)CC1,-3.19%
20,COc1ccc2c3c([nH]c2c1)[C@@H](CO)N(C(=O)Nc1cccc(F)c1)CC31CCN(S(=O)(=O)c2ccccc2)CC1,-99.7%
21,COc1ccc2c3c(n(C)c2c1)[C@@H](CO)N(C(=O)Nc1ccc(F)cc1)CC31CCN(Cc2cccc(F)c2)CC1,-2.46%
22,COc1ccc2c3c([nH]c2c1)[C@H](CO)N(C(=O)Nc1cccc(F)c1)CC31CCN(S(=O)(=O)c2ccccc2)CC1,-57.4%
23,CC1(C(=O)NCc2ccc3c(c2)OCO3)CCN1Cc1csc2ccccc12 (stereo not given),-11%
24,CCNC1CCC(Nc2ccnc3cc(Cl)ccc23)CC1 (stereo not given),-25.4%
25,CCCCCCc1nc2ccccc2c(=O)n1NC(=O)c1c(O)c2c(n(CC(C)C)c1=O)CCCC2,-7.39%

row,Compound,"activity change, negative = inhibition"
1,COc1ccc(-c2nn(C)c(=O)c3ccccc23)cc1NC(=O)COc1ccccc1,-10.9%
2,COc1ccc(OCC(=O)Nc2cc(-c3nn(C)c(=O)c4ccccc34)ccc2OC)cc1,-23.3%
3,CN(C)C(=O)C[C@H]1C[C@@H]2c3cc(NS(=O)(=O)c4ccc(F)cc4)ccc3O[C@@H]2[C@@H](CO)O1,-6.58%
4,CS(=O)(=O)Nc1ccc2c(c1)[C@H]1C[C@@H](CC(=O)NCCN3CCCCC3)O[C@@H](CO)[C@H]1O2,21%
5,CS(=O)(=O)Nc1ccc2c(c1)[C@@H]1C[C@@H](CC(=O)N3CCc4ccccc4C3)O[C@H](CO)[C@@H]1O2,41.9%
6,CN(C)C(=O)C[C@@H]1C[C@@H]2c3cc(NS(=O)(=O)c4ccc(F)cc4)ccc3O[C@@H]2[C@@H](CO)O1,8.4%
7,CS(=O)(=O)Nc1ccc2c(c1)[C@H]1C[C@H](CC(=O)N3CCc4ccccc4C3)O[C@H](CO)[C@H]1O2,-8.56%
8,O=C(Nc1ccc(F)cc1)Nc1ccc2c(c1)[C@@H]1C[C@H](CC(=O)N3CCCCC3)O[C@H](CO)[C@@H]1O2,-21.7%
9,O=C(Nc1ccc(F)cc1)Nc1ccc2c(c1)[C@@H]1C[C@H](CC(=O)N3CCCCC3)O[C@@H](CO)[C@@H]1O2,-7.88%
10,CN1CCN(C(=O)C[C@H]2C[C@@H]3c4cc(NS(C)(=O)=O)ccc4O[C@@H]3[C@H](CO)O2)CC1,-46%
11,COc1cccc(S(=O)(=O)Nc2ccc3c(c2)[C@H]2C[C@H](CC(=O)NCc4ccc(Cl)cc4)O[C@@H](CO)[C@H]2O3)c1,0.353%
12,O=C(C[C@@H]1C[C@H]2c3cc(NC(=O)Nc4ccc(F)cc4)ccc3O[C@H]2[C@H](CO)O1)NCC1CC1,49.9%
13,O=C(C[C@H]1C[C@@H]2c3cc(NC(=O)Nc4ccc(F)cc4)ccc3O[C@@H]2[C@@H](CO)O1)NCC1CC1,-36.8%
14,CN(C)CC(=O)Nc1ccc2c(c1)[C@H]1C[C@H](CC(=O)NCc3cccc(F)c3)O[C@@H](CO)[C@H]1O2,-1.18%
15,COCCNC(=O)C[C@@H]1C[C@H]2c3cc(N(C)C)ccc3O[C@H]2[C@@H](CO)O1,-37%
16,O=C(C[C@@H]1C[C@H]2c3cc(NC(=O)C4CCOCC4)ccc3O[C@H]2[C@H](CO)O1)NCc1ccccc1F,10.9%
17,O=C(C[C@H]1C[C@H]2c3cc(NS(=O)(=O)c4ccc(F)cc4)ccc3O[C@H]2[C@@H](CO)O1)NCc1ccccc1F,28%
18,O=C(C[C@@H]1C[C@@H]2c3cc(NC(=O)C4CCOCC4)ccc3O[C@@H]2[C@H](CO)O1)NCc1ccccc1F,23.2%
19,O=C(C[C@H]1C[C@@H]2c3cc(NC(=O)C4CCOCC4)ccc3O[C@@H]2[C@@H](CO)O1)NCc1ccccc1F,-7.12%
20,COc1ccc(S(=O)(=O)N(C)C[C@H]2Oc3cc(C4=CCCC4)ccc3S(=O)(=O)N([C@@H](C)CO)C[C@H]2C)cc1,5.51%
21,Cc1ccc(S(=O)(=O)N(C)C[C@H]2Oc3cc(C4=CCCC4)ccc3S(=O)(=O)N([C@H](C)CO)C[C@H]2C)cc1,-41.2%
22,COc1cccc(/C=N/NC(=O)CC2C(=O)NN=C2C)c1O (stereo not given),-20%
23,COc1ccc(CCCC(=O)NCCc2ccccc2)c(C)c1,7.11%
24,CCCNC(=O)C[C@@H]1C[C@@H]2c3cc(NC(=O)Cc4ccncc4)ccc3O[C@@H]2[C@@H](CO)O1,-32.8% [at 30 µM]
25,CCCNC(=O)C[C@@H]1C[C@H]2c3cc(NC(=O)Cc4ccncc4)ccc3O[C@H]2[C@@H](CO)O1,10.9% [at 30 µM]
